IMPase cell inh – cell-permeable inhibitors of inositol monophosphatase (IMPase); P97697; CHO-M1 cells, IP1 accumulation, HTRF TR-FRET ratio; inhibition (IP1 accumulation), % at 46.1 µM; 120,000 tested, under 10 active; AID 901; active = well fitted curve in the direction sought with a large enough effect in the signal ratio, not every such curve was filed as active; inconclusive = small, poorly fitted or top-dose-only effect, or a change in a side signal; inactive = no such curve, though single readings can be large or run the other way; the % refers to the signal ratio;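 also: cells stimulated with carbachol in lithium chloride buffer; plate controls were DMSO basal wells for no effect and reference inhibitor wells for full effect; higher means more IMPase inhibition seen as more IP1 and lower FRET ratio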
Target sequence (P97697 whole entry, looked up): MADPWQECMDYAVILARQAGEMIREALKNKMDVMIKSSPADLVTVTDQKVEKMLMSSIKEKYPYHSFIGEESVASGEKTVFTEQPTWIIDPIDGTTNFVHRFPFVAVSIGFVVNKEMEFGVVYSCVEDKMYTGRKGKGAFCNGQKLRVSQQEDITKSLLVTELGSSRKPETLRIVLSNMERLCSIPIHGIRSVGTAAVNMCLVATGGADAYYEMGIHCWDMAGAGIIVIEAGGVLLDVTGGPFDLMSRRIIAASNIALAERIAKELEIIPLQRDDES
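Measured: the HTRF emission ratio (665/620 nm) plus the 620 nm donor channel, each fitted to the Hill equation to give AC50. Cells were CHO-M1 given compounds up to 46 uM and a 30 min carbachol stimulation at 37C.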
HPGD block – HPGD (human) dehydrogenase inhibition | P15428 | purified HPGD, NADH fluorescence kinetic, PGE2 substrate | Potency, µM, without a hit: top-dose activity change, negative = inhibition, hits mostly inhibitors | 150,000 tested, 4.3% active | AID 894; also: potency is read from the fitted curve at half-maximal effect
Target sequence (P15428 whole entry, looked up): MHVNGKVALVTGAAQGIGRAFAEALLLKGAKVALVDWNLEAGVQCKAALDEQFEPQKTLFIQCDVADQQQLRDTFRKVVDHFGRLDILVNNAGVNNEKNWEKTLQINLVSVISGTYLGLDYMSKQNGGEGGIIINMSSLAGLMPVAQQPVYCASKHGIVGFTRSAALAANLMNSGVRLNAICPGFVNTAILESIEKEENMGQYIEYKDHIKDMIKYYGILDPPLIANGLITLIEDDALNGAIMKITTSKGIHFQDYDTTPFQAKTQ
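20 nM HPGD preincubated 15 min at room temperature with compound in 50 mM Tris-HCl pH 8, 0.01% Tween 20. Started with 1 mM NAD+ and 30 uM prostaglandin E2; NADH fluorescence (360/450 nm) read 5 times over 30-s intervals, last minus first.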
ALDH1A1 inh – ALDH1A1 (human) enzyme inhibition. Purified ALDH1A1, NADH fluorescence, propionaldehyde substrate. AID 1030. 220,000 tested, 7.3% active. P00352. Potency, µM (doses to about 75.3 µM), for inactives: top-dose activity, negative = inhibition, most hits filed as inhibitors;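 also: potency is read from the fitted curve at half-maximal effect; plate controls were no enzyme wells and a reference inhibitor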
* marks the source's active call; other numbers are inactive results; ? = inconclusive; . = no result given; [ ] = remark or other dose. Sampled rows, rich in hits. Any-hit rate of the full collection: about 9%. Unless noted, calls follow the shape of the dose curve; as a rule, active = well fitted inhibition curve with a large enough effect (not every such curve was filed as active); inconclusive = small, poorly fitted or top-dose-only effect, or another doubt; inactive = no such curve, though single readings can be large or run the other way. Unless noted, % is scaled to controls: 0 for no effect and ±100 for the full control effect.

SMILES	IMPase cell inh	HPGD block	ALDH1A1 inh
COC(=O)C/C=C/[C@@H](C)[C@@H](/C=N/OC[C@@H](C)[C@H](OCc1ccccc1)C(C)C)NS(=O)(=O)c1ccc(C)cc1	.	-14.1%	?
NCCCNCCCCNCCCNC(=O)CCc1ccc(O)cc1	.	-12.4%	0.7%[13.5 µM]
Cc1ccc(-n2nnnc2SCC(=O)Nc2sccc2C#N)cc1	.	-12.1%	0.8%
O=C(OCn1ncc(Br)c(Br)c1=O)c1c(F)cccc1F	-25.4	28.2µM*	0.501µM*
Cc1ccc(NC(=S)NCCC2=CCCCC2)cc1	.	.	-7.2%
CCN1C(=O)c2cccc3c(S(=O)(=O)Nc4ccncc4)ccc1c23	-1.2	?	?
O=C(Nc1nc(-c2ccco2)c(-c2ccco2)s1)C1CC(=O)N(c2ccc3c(c2)OCCO3)C1 (stereo not given)	-1.2	?	1.12µM*
O=C(Nc1ccc(N2CCN(C(=O)c3ccccc3)CC2)cc1)c1ccc([N+](=O)[O-])o1	.	.	11.2µM*
Cc1ccc(C(=O)Nc2ccccc2-c2ccccc2)cc1[N+](=O)[O-]	?	-5.7%	17.8µM*
CNC(=O)CSc1nc2nc(C)cc(C)n2n1	-0.7	-17.9%	-16.2%
O=C(COc1ccccc1)NCC(=O)N/N=C/c1ccco1	.	?	11.9µM*
O=[N+]([O-])c1cccc(C(=Nc2ccccc2)NO)c1	-3.4	-12.8%	-13.9%
O=C(NCc1ccccc1Cl)c1ccc2c(c1)SC1=NS(=O)(=O)CCN12	.	.	4.47µM*
CC(C)=CCl	.	-2.2%	-5.4%
S=c1[nH]nc(-c2cccc(Cl)c2)n1Cc1ccccc1	.	17.8µM*	?
CCOc1ccc2nc(SCC(=O)NCc3ccc4c(c3)OCO4)[nH]c2c1	0.9	-2.7%	-4.6%
O=C(CCN1C(=O)C2C3CC(C(Br)C3Br)C2C1=O)OCC(=O)c1ccccc1 (stereo not given)	-0.5	-4.8%	-14.3%
O=C(c1ccccc1)c1nc2ccccc2[nH]c1=O	1.5	25.1µM*	2.9%
COc1ccc(CCNC(=O)CN2C(=O)NC(C)(c3ccc([N+](=O)[O-])cc3)C2=O)cc1 (stereo not given)	.	.	7.1%
Cn1c(=O)c2c(nc(NCC3CCCO3)n2Cc2cccc(Br)c2)n(C)c1=O (stereo not given)	6.2	-7.9%	8.6%
CC1(C)CC(=O)C/C(=N\NC(=O)C2CC23CCC3)C1 (stereo not given)	.	.	-3.9%
O=C(COc1ccccc1)Nc1sc2c(c1C(=O)NCc1cccnc1)CCCC2	-7.7[1.84 µM]	-11.7%	20µM*
COC(=O)c1cc(NS(=O)(=O)c2ccc(N3CCCCC3)c([N+](=O)[O-])c2)cc(C(=O)OC)c1	1.6	-11.7%	?
Cc1ccc(NC(=S)NNC(=S)NC2CCCCC2)cc1	.	.	3.16µM*
S=c1[nH]nc(Cc2noc3ccccc23)n1-c1ccccc1	.	.	-2.4%
SMILES	IMPase cell inh	HPGD block	ALDH1A1 inh
COc1cc2c(cc1OC)C1=NC(=O)CN1C(SCc1ccccc1C)=N2	-1.1	?	?
O=C(c1cc2ccccc2o1)N1CCCC1	.	.	4.9%
O=C(/C=C/c1ccco1)N1CCN(C/C=C/c2ccccc2)CC1	7.0	-22.6%	12.6µM*
C=CCn1c(SCc2csc(C)n2)nc2sc3c(c2c1=O)CCCCC3	4.1	-6.1%	22.4µM*
O=C1CCCC(=O)C1C(=O)C1CCN(S(=O)(=O)c2ccccc2)CC1	.	.	7.6%
Cc1cc(NC(=O)c2cc(-c3ccco3)on2)n(-c2ccccc2)n1	-6.4	-10.7%	?
Cc1ccc(S(=O)(=O)Nc2ccc(SC(F)F)cc2)c(C)c1	.	-17.2%	-9.1%
COC(=O)C/C=C/C(C)C(OCc1cccc(Br)c1)C(C)C(OC)C1CCCCC1 (stereo not given)	.	.	6.6%[13.5 µM]
S=C(c1ccc(N2CCOCC2)cc1)N1CCOCC1	-5.3	7.94µM*	2.24µM*
COc1ccccc1CCn1c(=O)c(-c2ccc(F)c(F)c2)nc2cncnc21	.	.	3.1%
COc1ccc(C(=O)N2CCN(S(=O)(=O)c3ccc(F)cc3)CC2)cc1OC	.	.	1.0%
CCOC(=O)C1=C(C)NC(=O)NC1C (stereo not given)	-10.9	-1.2%	21.6%
CCOC(=O)C(C)Oc1cccc2c(=O)n(CC(=O)N3CCN(C(=O)OCC)CC3)ccc12 (stereo not given)	1.3	-27.3%	?
COc1cccc(C(=O)Nc2ccccc2)c1	2.2	-20.7%	2.3%
Cc1nnc(SCC(=O)Nc2ccc3c(c2)OCCO3)s1	8.6	-0.4%	-2.7%
Cc1ccc(C)c(C(=N)c2ccccc2Cc2ccccc2)c1	.	1.5%	7.8%[13.5 µM]
CCOC(=O)Cc1csc(NC(=S)NC(=O)c2cccc([N+](=O)[O-])c2)n1	.	-15.6%	?
COc1ccccc1CNC(=O)C(=O)NCC1CCCO1 (stereo not given)	-4.5	-8.6%	-3.5%
Cc1cc(/C=C2\NC(=S)NC2=O)c(C)n1-c1cccnc1	.	.	22.9%
CCCC12CN3CCN(CC(C3)/C1=N\NC(=O)c1ccc(C(C)(C)C)cc1)C2	-2.1	1.0%	31.6µM*
CCCN1C(=O)S/C(=C\c2ccc(N3CCOCC3)o2)C1=O	.	.	0.224µM*
Cn1c(=O)c2c(ncn2CC(=O)Nc2nnc(Cc3ccccc3)s2)n(C)c1=O	0.2	-16.3%	-1.8%
CN(C(=O)c1ccccc1Cl)c1ccccc1	-12.9	-13.5%	0.4%
COc1ccc(-n2c(C)cc(/C=C(\C#N)C(=O)NCc3ccco3)c2C)cc1	7.1	?	10.0%
O=C(CC1CS(=O)(=O)CC1CC(=O)Oc1ccccc1F)Oc1ccccc1F (stereo not given)	.	-12.9%	7.08µM*
SMILES	IMPase cell inh	HPGD block	ALDH1A1 inh
Cc1cnc(C(=O)N2CCCC(C(=O)c3ccc(Cl)cc3C)C2)cn1 (stereo not given)	.	.	16.6%
Cc1cc(C)cc(NC(=O)N2CCN(S(C)(=O)=O)CC2)c1	.	.	2.7%
Cc1cc(C)n(-c2nnc(NCc3ccc(Cl)cc3)nn2)n1	.	.	1.8%
Cc1ccc(NC(=O)Cn2c(O)c(N=NS(=O)(=O)c3ccc(C)cc3)c3ccccc32)cc1	.	-6.2%	0.355µM*
CCN1C(=O)S/C(=C\c2ccc(N3CCOCC3)cc2C)C1=O	6.0	.	-14.8%
CN(CCC#N)C(=O)COC(=O)c1ccccc1OCc1ccccc1Cl	.	.	-1.7%
COc1ccc(-c2noc(=O)n2CC(=O)N2CCC(Cc3ccccc3)CC2)cc1	.	.	25.1µM*

Screens deposited in PubChem by National Center for Advancing Translational Sciences (NCATS).
